Source: PubChem BioAssay
In the library only some 11% were active in any assay of this set; here they are far more common.
Pf growth 96h – Primary qHTS for delayed death inhibitors of the malarial parasite plastid, 96 hour incubation | P. falciparum luciferase reporter growth, 96 h | Potency, µM (series often up to 28.7 µM), for inactives: at the highest dose activity change, negative = inhibition, most hits filed as inhibitors | 6.9% of 320,000 active
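P. falciparum expressing integrated firefly luciferase, in erythrocytes at 2% hematocrit, 0.05% parasitemia, incubated with compounds 96 h at 37 C, 5% CO2. Growth inhibition read as loss of luminescence; two-generation exposure targets delayed-death apicoplast inhibitors.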
Pf growth 48h – Primary qHTS for delayed death inhibitors of the malarial parasite plastid, 48 hour incubation; P. falciparum luciferase growth in erythrocytes, 48 h; Potency, µM (titrated, usually from 28.7 µM), without a hit: top-dose activity change, negative = inhibition, most hits filed as inhibitors; 5.9% of 310,000 active; AID 504832, 2011
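Erythrocytes infected with P. falciparum carrying an integrated firefly luciferase reporter (2% hematocrit, 0.1% parasitemia final) were exposed to compounds in RPMI 1640 with 0.5% Albumax at 37 C, 5% CO2. Growth inhibition was scored as reduced luminescence.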
HCV inhibitor – qHTS Assay for Inhibitors of Hepatitis C Virus (HCV); Huh7.5.1 HCVcc-Cre infection, luciferase reporter, 44 h; Potency, µM (series often up to 41.8 µM), inactives show top-dose activity change, negative = inhibition, actives largely listed as inhibitors; 3.4% of 340,000 active
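Luciferase read-out (15 sec integration) after a 15 min room-temperature substrate step quantifies HCVcc-Cre infection. Cells, 1,000 per well, had compound added 4 h post-plating, then virus at ~0.5 moi, and were cultured 44 h.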
AMA1 RON2 block – qHTS for Inhibitors of AMA1-RON; Towards Development of Antimalarial Drug Lead: Primary Screen; Plasmodium falciparum AMA1 (3D7) - RON2 peptide interaction; AlphaScreen AMA1-biotinylated RON2 peptide binding; Potency, µM (series often up to 58.2 µM), inactives show at the top dose activity change, negative = inhibition, actives largely listed as inhibitors; 0.2% of 360,000 active;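 also: 0% = vehicle wells and -100% = peptide control; nearly all actives have a fitted effect of over 45% in size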
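AMA1 (3D7) with his tag at 25 nM final met compounds first, then biotinylated RON2 peptide at 25 nM; detection used donor plus acceptor beads, 10 µg/mL apiece, read by AlphaScreen after 30 min at room temperature.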
AmpC detergent – qHTS Inhibitors of AmpC Beta-Lactamase (assay with detergent); P00811; AmpC hydrolysis of nitrocefin, absorbance 480 nm, 0.01% Triton; Potency, µM (highest dose often 114 µM), for the others: at the highest dose activity change, negative = inhibition, most hits filed as inhibitors; 0.041% of 370,000 active;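 also: 0% = no-compound wells and -100% = no-enzyme wells; nearly all actives have a fitted effect of over 25% in size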
Target sequence (P00811 whole entry, looked up): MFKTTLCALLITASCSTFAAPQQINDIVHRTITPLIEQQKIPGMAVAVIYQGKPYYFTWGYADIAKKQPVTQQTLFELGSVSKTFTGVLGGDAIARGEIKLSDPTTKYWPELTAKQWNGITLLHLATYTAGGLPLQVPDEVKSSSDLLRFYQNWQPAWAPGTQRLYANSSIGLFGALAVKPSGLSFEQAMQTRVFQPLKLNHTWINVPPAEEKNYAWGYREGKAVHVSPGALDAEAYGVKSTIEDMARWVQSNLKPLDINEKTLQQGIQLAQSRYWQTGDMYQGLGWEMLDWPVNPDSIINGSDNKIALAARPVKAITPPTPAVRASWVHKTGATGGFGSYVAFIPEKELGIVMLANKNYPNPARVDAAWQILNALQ
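AmpC (5.3 nM in the dispensed reagent) in 20 mM phosphate pH 7.0 with 0.01% (detergent screen) or 0.0001% Triton X-100 was preincubated with compounds for 15 min at room temperature. Nitrocefin was then added from an 800 uM solution, and hydrolysis was followed at 480 nm.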
AmpC inh no detg – qHTS Inhibitors of AmpC Beta-Lactamase (assay without detergent); P00811; AmpC nitrocefin hydrolysis, absorbance 480 nm, 0.0001% Triton; Potency, µM (series often up to 57.1 µM), inactives show at the highest dose activity change, negative = inhibition, actives largely listed as inhibitors; 0.52% of 330,000 active; AID 485341, 2010;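 also: plate controls were no compound for no effect and no enzyme for full effect; nearly all actives have a fitted effect of over 20% in size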
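20 mM phosphate pH 7.0 + 0.01% (detergent screen) or 0.0001% Triton X-100; 5.3 nM AmpC reagent; cpd preinc 15 min RT; nitrocefin (800 uM stock) to start; A480 q20 s × 4 min; Activity was normalised to no-enzyme and no-compound control wells.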
An asterisk follows results filed as active; ? = inconclusive; . = no result shown; [ ] = dose if it differs, or a comment. Calls follow the shape of the dose curve; as a rule, active = well fitted curve in the direction sought with a large enough effect; inconclusive = small, poorly fitted or top-dose-only effect, or another doubt; inactive = no such curve, though single readings can be large; an effect the other way counts as inactive or inconclusive. Unless noted, % is scaled to controls: 0 for no effect and ±100 for the full control effect; potency is read from the fitted curve at half-maximal effect.

SMILES	Pf growth 96h	Pf growth 48h	HCV inhibitor	AMA1 RON2 block	AmpC detergent	AmpC inh no detg
Cc1cccc(C)c1OCC(=O)Nc1nc(-c2ccc(Br)cc2)ns1	.	.	.	.	14.2%	.
Cc1ccc2nc(-c3ccc(NC(=O)CN4CCN(C(=O)c5ccco5)CC4)cc3)sc2c1	1.47µM*	2.33µM*	?	-7.4%	-14.8%	105.7%
Cc1ccc(NC(c2nnc(-c3ccccc3)o2)c2ccccc2F)c(Cl)c1 (stereo not drawn)	.	.	.	.	18.8%	.
COc1ccc(NS(=O)(=O)c2cc(C(=O)N3CCN(C/C=C/c4ccccc4)CC3)ccc2C)cc1	?	11.7µM*	?	-6.0%	?	71.8%
Cc1ccc(NNC(=O)C(O)(c2cccc(C(F)(F)F)c2)c2cccc(C(F)(F)F)c2)cc1	?	13.1µM*	?	2.7%[11.6 µM]	-10.6%	-47.5%
CCn1c(=O)cc(OCC(=O)N(C)c2ccc(OC)cc2)c2ccccc21	.	.	.	.	10.1%	.
CN(C)S(=O)(=O)N1CCCC(C(=O)c2ccc(-c3ccccc3)c(F)c2)C1 (stereo not drawn)	26.1%	?	22.4µM*	0.2%	0.5%	78.6%
O=C(NCCc1ccc(Cl)cc1)Nc1cccc(Cl)c1	92.6%	?	?	11.0%	-9.0%	-30.8%
Cc1nn(C(=O)c2ccccc2F)c(C)c1S(=O)(=O)N1CCOCC1	.	.	.	.	16.7%	.
CCC1=C(c2ccc(C)cc2)S(=O)(=O)N=C1N1CCC(C(=O)NCCc2cccc(OC)c2)CC1	.	.	.	.	17.2%	.
Cc1ccccc1-n1nc2c(c1NC(=O)c1cccs1)CS(=O)(=O)C2	-1.9%	18.9%	-0.2%	-8.0%	-4.7%	-39.2%
Cc1cc(S(=O)(=O)N2CCOCC2)ccc1OCC(=O)Nc1ccccc1F	-9.7%	30.6%	-0.4%	1.6%	-1.3%	3.7%
CC1(C)Cc2c(sc3c2c(=N)n(Cc2ccco2)c(=O)n3Cc2ccccc2)CO1	-21.1%	9.28µM*	?	-2.0%	-8.6%	65.8%
CCCCC(CC)C(=O)Nc1cc(C(=O)NCCC)ccc1N1CCC2(CC1)CC(c1cccc(Br)c1)=NO2 (stereo not drawn)	2.62µM*	3.7µM*	8.7%	12.0%	?	-36.0%
COC(/C(=N/O)c1ccc(Cl)cc1)c1ccccc1 (stereo not drawn)	2.33µM*	2.08µM*	-12.6%	-18.9%	1.5%	-34.2%
Cc1nc2c(C(=O)NCCc3ccccc3Cl)c[nH]n2c(=O)c1Cl	10.4µM*	5.3%	7.1%	0.0%	2.7%	-10.6%
Fc1ccccc1CNCCC(Cc1ccccc1)c1ccc2c(c1)OCO2 (stereo not drawn)	-13.8%	?	?	-29.1%	1.0%	31.1%
Cc1ccc(-c2nn3c(=O)cc(CN4CCN(C(=O)c5ccc(C(C)(C)C)cc5)CC4)nc3s2)cc1	.	.	.	.	14.0%	.
CC1=C(C(=O)OC(C)C)C(c2cccs2)NC(=O)N1 (stereo not drawn)	16.7%	-7.9%	11.0%	0.0%	-14.5%	0.2%
Cc1ccc(S(=O)(=O)N2CCC(c3nc4c(nnn4Cc4ccccc4)c(=O)[nH]3)CC2)cc1	29.4%	11.7µM*	21.1%	-15.4%	0.2%	-3.7%
COc1ccc(Cl)cc1NC(=O)CN(C)CC(=O)NC(C)c1ccccc1 (stereo not drawn)	-16.4%	10.4µM*	?	-1.0%	1.2%	149.1%
COc1cc2c(cc1OC)C(c1cccc([N+](=O)[O-])c1)N(C(=O)c1ccccc1C(=O)O)CC2 (stereo not drawn)	18.8%	?	11.5%	-10.8%	-3.9%	-22.4%
Cc1ccc(S(=O)(=O)N2CCOCC2)cc1C(=O)Nc1ccncc1	-19.1%	-8.9%	6.3%	-4.4%	3.6%	-18.7%
Cc1c(C(=O)N(C)C)sc2c1c(=O)n(-c1ccc(Cl)c(Cl)c1)c(=O)n2CC(=O)N1CCCCC1C (stereo not drawn)	.	.	.	.	1.6%	.
